Assay results reported in the supplement of paper PMC10849652.
The full data set covers some 7,900 targets. This sample favours those with a hit. About 0.6% of all pairs of compound and target were hits.

The targets below were run with COc1cc2nc(-c3cc(F)ccc3O)nc(N[C@@H]3CNC[C@H]3C(C)(C)O)c2cc1OC (assay: log2 fold change, soluble protein after heating vs DMSO (PISA); higher = thermal stabilisation; K562 cells, 10 uM, 30 min; active = over 0.2 and 3.5 SD of the protein, either way, in both replicates (recomputed)).
Outline: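 K562 cells (2×10^6 cells/mL) were treated with 10 μM compound for 30 min, and aliquots were heated for 3 min over 48°C-58°C. Pooled aliquots were extracted in PBS with 0.5% NP-40 at 4°C, and the supernatant after 21,000xg for 90 min was measured by TMTpro 16plex LC-MS/MS with channel sums equalised. Reported thermal stability, relative to control samples and from duplicates, is a log2 fold change.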

Sequence of UniProt P08243 (P08243 whole entry, looked up): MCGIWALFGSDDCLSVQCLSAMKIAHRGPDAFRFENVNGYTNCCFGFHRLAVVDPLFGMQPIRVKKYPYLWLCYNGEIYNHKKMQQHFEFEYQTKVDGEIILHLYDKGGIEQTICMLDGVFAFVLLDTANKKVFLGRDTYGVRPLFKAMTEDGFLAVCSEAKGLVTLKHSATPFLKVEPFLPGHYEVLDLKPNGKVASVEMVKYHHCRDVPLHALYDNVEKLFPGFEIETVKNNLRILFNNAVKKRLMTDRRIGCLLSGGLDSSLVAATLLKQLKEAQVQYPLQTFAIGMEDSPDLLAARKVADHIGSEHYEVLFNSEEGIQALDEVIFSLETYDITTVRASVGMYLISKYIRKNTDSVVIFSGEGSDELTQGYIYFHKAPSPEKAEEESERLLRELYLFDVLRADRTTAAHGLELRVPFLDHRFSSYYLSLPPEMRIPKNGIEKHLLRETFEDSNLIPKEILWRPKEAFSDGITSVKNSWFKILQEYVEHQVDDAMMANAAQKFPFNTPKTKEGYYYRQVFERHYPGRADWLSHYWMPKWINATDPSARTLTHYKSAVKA
Sequence of UniProt Q5JTZ9 (Q5JTZ9 whole entry, looked up): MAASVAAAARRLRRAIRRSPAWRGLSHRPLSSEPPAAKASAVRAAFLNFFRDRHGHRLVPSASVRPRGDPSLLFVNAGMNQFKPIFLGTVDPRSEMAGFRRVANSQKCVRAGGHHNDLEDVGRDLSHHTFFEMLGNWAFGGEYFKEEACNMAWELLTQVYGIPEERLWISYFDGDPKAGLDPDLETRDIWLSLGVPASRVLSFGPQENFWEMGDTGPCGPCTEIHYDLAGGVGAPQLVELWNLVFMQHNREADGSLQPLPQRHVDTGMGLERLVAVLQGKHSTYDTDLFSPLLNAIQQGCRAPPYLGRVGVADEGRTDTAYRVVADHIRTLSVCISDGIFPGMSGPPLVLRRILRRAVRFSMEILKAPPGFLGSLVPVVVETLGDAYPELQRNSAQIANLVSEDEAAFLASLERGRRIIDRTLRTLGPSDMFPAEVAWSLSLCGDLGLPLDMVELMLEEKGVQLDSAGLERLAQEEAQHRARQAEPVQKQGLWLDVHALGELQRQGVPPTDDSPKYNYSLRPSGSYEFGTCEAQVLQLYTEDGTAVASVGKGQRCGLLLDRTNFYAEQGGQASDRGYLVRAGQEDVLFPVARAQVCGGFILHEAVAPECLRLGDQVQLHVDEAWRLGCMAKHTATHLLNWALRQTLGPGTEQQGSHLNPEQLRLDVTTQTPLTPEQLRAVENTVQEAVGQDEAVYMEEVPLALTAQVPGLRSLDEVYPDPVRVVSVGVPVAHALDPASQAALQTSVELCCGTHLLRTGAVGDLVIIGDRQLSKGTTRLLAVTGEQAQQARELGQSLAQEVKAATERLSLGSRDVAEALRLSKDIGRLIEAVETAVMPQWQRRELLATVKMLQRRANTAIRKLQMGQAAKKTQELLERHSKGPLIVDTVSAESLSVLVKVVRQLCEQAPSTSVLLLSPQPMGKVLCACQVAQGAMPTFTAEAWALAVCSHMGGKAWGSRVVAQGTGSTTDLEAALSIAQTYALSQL
Sequence of UniProt Q14457 (Q14457 whole entry, looked up): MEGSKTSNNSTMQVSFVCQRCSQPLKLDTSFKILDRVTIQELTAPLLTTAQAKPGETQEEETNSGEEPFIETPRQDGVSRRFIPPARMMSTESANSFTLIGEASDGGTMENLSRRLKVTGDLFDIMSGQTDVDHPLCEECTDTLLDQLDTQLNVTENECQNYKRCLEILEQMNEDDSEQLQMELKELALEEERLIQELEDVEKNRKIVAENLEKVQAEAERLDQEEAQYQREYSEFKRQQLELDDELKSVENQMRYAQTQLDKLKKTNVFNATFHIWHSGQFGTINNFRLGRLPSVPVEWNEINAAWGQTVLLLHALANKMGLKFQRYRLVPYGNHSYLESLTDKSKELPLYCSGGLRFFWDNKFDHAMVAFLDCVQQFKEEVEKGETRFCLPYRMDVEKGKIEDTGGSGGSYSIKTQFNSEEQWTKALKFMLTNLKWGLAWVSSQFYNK
Sequence of UniProt O00244 (O00244 whole entry, looked up): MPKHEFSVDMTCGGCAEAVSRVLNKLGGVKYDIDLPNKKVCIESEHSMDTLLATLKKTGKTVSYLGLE
Sequence of UniProt Q9Y6E2 (Q9Y6E2 whole entry, looked up): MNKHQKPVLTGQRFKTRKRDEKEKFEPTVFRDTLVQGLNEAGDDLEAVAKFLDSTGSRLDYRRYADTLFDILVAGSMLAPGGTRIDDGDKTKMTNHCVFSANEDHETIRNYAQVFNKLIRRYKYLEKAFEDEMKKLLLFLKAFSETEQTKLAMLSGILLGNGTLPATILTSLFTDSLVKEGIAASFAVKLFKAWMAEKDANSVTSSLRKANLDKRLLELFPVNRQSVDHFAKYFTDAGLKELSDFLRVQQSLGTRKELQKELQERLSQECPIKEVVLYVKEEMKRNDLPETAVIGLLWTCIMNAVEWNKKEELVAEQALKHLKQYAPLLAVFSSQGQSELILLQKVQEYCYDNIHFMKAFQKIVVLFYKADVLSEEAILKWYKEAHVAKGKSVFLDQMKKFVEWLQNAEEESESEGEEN
Sequence of UniProt O00116 (O00116 whole entry, looked up): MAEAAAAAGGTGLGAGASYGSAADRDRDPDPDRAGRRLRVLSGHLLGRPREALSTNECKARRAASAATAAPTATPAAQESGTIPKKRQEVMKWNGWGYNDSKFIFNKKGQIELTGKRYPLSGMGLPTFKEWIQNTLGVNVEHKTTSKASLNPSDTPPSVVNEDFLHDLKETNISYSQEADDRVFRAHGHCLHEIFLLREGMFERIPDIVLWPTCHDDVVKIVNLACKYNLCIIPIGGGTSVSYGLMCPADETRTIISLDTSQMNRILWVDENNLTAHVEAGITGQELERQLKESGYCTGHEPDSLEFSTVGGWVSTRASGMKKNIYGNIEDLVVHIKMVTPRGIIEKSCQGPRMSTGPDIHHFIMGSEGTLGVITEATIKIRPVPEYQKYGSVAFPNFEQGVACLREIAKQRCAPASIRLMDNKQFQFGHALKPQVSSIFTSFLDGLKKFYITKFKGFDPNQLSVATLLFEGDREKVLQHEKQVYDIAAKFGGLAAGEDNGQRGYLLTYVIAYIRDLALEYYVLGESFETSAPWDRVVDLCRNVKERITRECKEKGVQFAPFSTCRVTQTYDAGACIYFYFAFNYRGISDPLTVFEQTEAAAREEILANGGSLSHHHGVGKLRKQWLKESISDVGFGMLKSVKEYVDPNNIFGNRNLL
Sequence of UniProt O94973 (O94973 whole entry, looked up): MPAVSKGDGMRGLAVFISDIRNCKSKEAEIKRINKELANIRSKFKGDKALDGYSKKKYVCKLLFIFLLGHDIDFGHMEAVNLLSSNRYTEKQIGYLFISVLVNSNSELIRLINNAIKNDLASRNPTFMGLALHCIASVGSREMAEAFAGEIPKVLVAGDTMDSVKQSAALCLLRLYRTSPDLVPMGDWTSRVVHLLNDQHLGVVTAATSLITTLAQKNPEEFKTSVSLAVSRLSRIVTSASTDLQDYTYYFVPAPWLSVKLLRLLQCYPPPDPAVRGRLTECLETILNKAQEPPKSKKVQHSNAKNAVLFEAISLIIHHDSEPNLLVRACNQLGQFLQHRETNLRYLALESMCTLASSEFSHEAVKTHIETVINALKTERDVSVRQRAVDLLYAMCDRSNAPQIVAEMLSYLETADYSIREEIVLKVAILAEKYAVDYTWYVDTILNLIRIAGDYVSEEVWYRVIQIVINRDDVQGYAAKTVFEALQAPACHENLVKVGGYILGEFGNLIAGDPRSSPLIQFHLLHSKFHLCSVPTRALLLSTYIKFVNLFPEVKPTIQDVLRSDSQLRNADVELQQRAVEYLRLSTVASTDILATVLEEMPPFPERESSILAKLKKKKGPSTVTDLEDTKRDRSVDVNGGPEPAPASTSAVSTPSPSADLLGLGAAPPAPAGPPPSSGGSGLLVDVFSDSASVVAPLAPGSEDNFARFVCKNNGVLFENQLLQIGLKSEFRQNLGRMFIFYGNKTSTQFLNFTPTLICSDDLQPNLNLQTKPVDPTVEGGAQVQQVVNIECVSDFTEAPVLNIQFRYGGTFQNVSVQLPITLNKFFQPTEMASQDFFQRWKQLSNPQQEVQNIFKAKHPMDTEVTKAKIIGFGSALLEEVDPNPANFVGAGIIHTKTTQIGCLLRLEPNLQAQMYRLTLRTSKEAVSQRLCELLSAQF
Sequence of UniProt P54709 (P54709 whole entry, looked up): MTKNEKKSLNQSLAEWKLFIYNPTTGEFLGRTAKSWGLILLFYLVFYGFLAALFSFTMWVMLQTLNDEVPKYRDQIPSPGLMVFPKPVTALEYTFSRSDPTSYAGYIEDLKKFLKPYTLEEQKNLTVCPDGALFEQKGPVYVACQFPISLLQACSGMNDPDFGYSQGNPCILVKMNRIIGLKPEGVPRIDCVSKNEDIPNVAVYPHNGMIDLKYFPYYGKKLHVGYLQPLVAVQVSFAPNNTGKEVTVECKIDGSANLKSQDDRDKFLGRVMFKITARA
Sequence of UniProt P30043 (P30043 whole entry, looked up): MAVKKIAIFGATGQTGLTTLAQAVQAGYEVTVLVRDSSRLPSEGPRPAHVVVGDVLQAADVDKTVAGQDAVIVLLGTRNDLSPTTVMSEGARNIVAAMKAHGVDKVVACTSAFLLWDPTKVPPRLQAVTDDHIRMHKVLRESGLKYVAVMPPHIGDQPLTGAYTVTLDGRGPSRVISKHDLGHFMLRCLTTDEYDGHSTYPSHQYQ
Sequence of UniProt Q9BRQ8 (Q9BRQ8 whole entry, looked up): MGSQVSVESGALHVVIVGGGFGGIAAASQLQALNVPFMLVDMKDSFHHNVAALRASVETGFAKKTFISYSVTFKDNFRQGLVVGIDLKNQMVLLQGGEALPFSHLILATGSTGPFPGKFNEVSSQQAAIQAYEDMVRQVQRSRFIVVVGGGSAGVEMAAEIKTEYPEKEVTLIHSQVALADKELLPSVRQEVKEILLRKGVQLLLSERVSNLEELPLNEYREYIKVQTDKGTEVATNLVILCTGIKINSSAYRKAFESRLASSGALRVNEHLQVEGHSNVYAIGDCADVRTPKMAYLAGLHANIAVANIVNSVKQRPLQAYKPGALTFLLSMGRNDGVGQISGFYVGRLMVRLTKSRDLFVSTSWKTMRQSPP

log2 fold change, inactive:
BLVRB (UniProt P30043) 0.045
ARL3 (UniProt P36405) -0.007
AGRN (UniProt O00468) -0.071
AARS2 (UniProt Q5JTZ9) -0.012
AP2A2 isoform 2 (UniProt O94973) 0.083
ATOX1 (UniProt O00244) -0.388
ATP6V0A1 isoform 3 (UniProt Q93050) -0.298
ALG3 (UniProt Q92685) 0.035
APOH (UniProt P02749) -0.059
ATP12A isoform 2 (UniProt P54707) 0.071
AGPS (UniProt O00116) -0.044
ATP1A1 (UniProt P05023) 0.032
BZW2 (UniProt Q9Y6E2) 0.011
ACIN1 (UniProt Q9UKV3) -0.062
BMP2K (UniProt Q9NSY1) 0.055
AIFM2 (UniProt Q9BRQ8) 0.023
ATP1B3 (UniProt P54709) 0.034
BECN1 (UniProt Q14457) 0.117
ATP6V1H (UniProt Q9UI12) -0.064
ATAD3B (UniProt Q5T9A4) -0.138
ADRM1 (UniProt Q16186) -0.029
BRD3 (UniProt Q15059) 0.086
ASNS (UniProt P08243) 0.02
